Shown are actives, neighbours in structure and some others; about 3% of the full set was active somewhere.
C8 TRAIL sens: viability loss with TRAIL in NB7+C8 cells, primary screen, TRAIL sensitizer project, cell-based, ATPlite luminescence | inhibition (viability loss, TRAIL sensitization), % at 10 µM | 360,000 tested, 1% active | AID 624354, 2012;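 active = compounds causing at least 50% loss of cell viability in the single-dose screen, relative to plate controls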
PPC-1+TRAIL kill: compounds killing PPC-1 cancer cells with TRAIL present, primary screen, TRAIL potentiator project, ATPLite luminescence, uHTS. 220,000 tested, 0.41% active. cell killing (% activity), % at 4 µM or 5 µM. PPC-1 cells + TRAIL, ATPLite viability luminescence. AID 1443, 2008;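 active = cell killing above 50% in the first pass at 4 µM, then a duplicate retest at 5 µM averaging 50% or more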;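 also: plate controls were cells with TRAIL plus DMSO for no effect and medium-only wells lacking cells for full effect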
SENP7 inh: SENP7 protease inhibitors, primary screen, biochemical, luminescence, uHTS. recombinant SENP7, Z-RLRGG-aminoluciferin luminescence, 40 min. 330,000 tested, 1.5% active. Sentrin-specific protease 7 (Homo sapiens), Q9BQF6. AID 434973, 2010. inhibition, % at 5 µM;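 active = inhibition above about 50% at the single test dose, limit read from the data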;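 also: plate controls were DMSO with enzyme for no effect and no enzyme buffer wells for full effect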
SENP6 block: SENP6 protease inhibitors, primary screen, biochemical, luminescence, uHTS. Sentrin-specific protease 6 (Homo sapiens), Q9GZR1. Recombinant SENP6 catalytic domain, aminoluciferin luminescence. inhibition, % at 10 µM. 330,000 tested, 1.8% active. AID 2599, 2010;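 active = inhibition above about 50% at the single tested dose, limit read from the data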;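 also: plate controls were DMSO wells with enzyme for no effect and DMSO wells lacking enzyme for full effect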
SENP8 block-1: SENP8 protease inhibitors, primary screen, biochemical, luminescence; purified SENP8, Z-RLRGG-aminoluciferin cleavage; Sentrin-specific protease 8 (Homo sapiens), Q96LD8; AID 2540, 2010; inhibition, % at 10 µM; 330,000 tested, 1.2% active; in the data active = inhibition above about 50%
Target sequence (Q96LD8 whole entry, looked up): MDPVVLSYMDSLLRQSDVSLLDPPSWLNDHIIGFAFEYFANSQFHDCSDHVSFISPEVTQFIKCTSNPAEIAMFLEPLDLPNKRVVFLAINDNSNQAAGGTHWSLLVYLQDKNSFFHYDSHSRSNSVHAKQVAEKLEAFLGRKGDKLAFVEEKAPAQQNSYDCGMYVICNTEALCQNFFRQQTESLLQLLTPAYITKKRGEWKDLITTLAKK
SENP8 block-2: human SENP8 protease inhibitors, primary screen, biochemical, fluorescence, Nedd8 protein substrate, uHTS; 360,000 tested, 0.64% active; Sentrin-specific protease 8 (Homo sapiens), Q96LD8; recombinant SENP8; inhibition, % at 20 µM; in the data active = inhibition mostly above about 40%, no sharp cut-off; inactive = mostly below about 27%
PPC1 cytotox: cytotoxicity in PPC-1 cells, confirmation, cytotoxicity control for TRAIL apoptosis potentiator project, cell-based, ATP content luminescence; shares compounds with PPC-1+TRAIL kill; 1,200 tested, 50% active; cytotoxicity, % at 5 µM; PPC-1 viability, ATPlite luminescence, overnight;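 active = reconfirmed compounds whose average cytotoxicity reaches 50% or more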;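 also: 0% = DMSO-treated cells and 100% = wells holding medium but no cells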
* = called active by the depositor; / = no result shown.

SMILES | C8 TRAIL sens | PPC-1+TRAIL kill | SENP7 inh | SENP6 block | SENP8 block-1 | SENP8 block-2 | PPC1 cytotox
O=C(Nc1ccccc1Cl)N1C2CCC1CC(O)(c1cccnc1)C2 (stereo not given) | -8 | -2 | 5 | 0 | 5 | 3 | 9
C/C(=N\NC(=O)CN1CCN(c2ccc(F)cc2)CC1)c1ccco1 | 3 | / | -2 | -19 | -4 | 13 | /
Cc1nc2ccc(NC(=O)COc3ccccc3)cc2s1 | 17 | 1 | / | / | / | 16 | 2
O=C(/C=C/C(Cl)(Cl)Cl)Nc1ccc(Cl)cc1 | 93* | / | / | / | / | 7 | /
CCCCCCCCCCn1c2c(c(=N)c3c1CCC3)CCC2 | 79* | 56* | 4 | -12 | -9 | 19 | 54*
NC(=O)CSc1ccc(F)cc1 | 0 | -7 | -3 | -1 | 1 | 6 | /
CCN(CC)CCOC(=O)c1ccc(NC(=O)CCCN2C(=O)/C(=C/c3cccs3)SC2=S)cc1 | 23 | / | -14 | 3 | -14 | 22 | /
Cc1oc(-c2cccc(Cl)c2)nc1CS(=O)(=O)CC(=O)NC1CCCC1 | -6 | / | 9 | -13 | -9 | 8 | /
CC(=O)NCCN=Cc1sc2ccccc2c1O | -1 | 11 | 5 | -18 | -1 | -63 | /
Cc1ccc2cn[nH]c2c1[N+](=O)[O-] | 6 | 8 | -12 | -14 | -5 | 12 | /
Cc1ccc(NC(=O)c2cc3ccccc3cc2O)cc1 | 39 | / | 50 | 45 | 15 | -50 | /
CN1CCN(C(=O)c2ccc(COc3ccc(C(C)(C)C)cc3)o2)CC1 | 11 | 22 | -11 | -16 | -11 | 22 | 22
COc1ccc(-c2cc3ncc(-c4ccccc4)c(N)n3n2)cc1 | 62* | 41 | / | / | / | -142 | 52*
Cc1cc(/C=N/Nc2nc(N)ncc2[N+](=O)[O-])c(C)n1-c1ccccc1F | / | 76* | 95* | 102* | 95* | / | 77*
COc1ccc(NC(=O)/C(C#N)=C\c2ccc(N3CCOCC3)o2)cc1 | 65* | 55* | 16 | -1 | 4 | 45* | 58*
CCCn1c(-c2ccc(OC)cc2)nc2ccccc21 | 11 | 11 | 2 | -22 | -8 | -5 | /
COc1ccc(/C=N/Nc2nc3ccccc3s2)cc1O | 44 | 40 | / | / | / | -248 | 40
O=C(NCCOc1ccc(F)cc1)C1CCC(=O)N(Cc2ccc(Cl)cc2)C1 (stereo not given) | 0 | / | / | / | / | 20 | /
O=C(CSc1ncn[nH]1)Nc1nc(-c2ccccc2)cs1 | -7 | 1 | -3 | 3 | -16 | 8 | -4
O=C(NC1CCCCC1)C(c1ccccc1)N(Cc1ccc2c(c1)OCO2)C(=O)c1cnsn1 (stereo not given) | 15 | 1 | -5 | -20 | -11 | -30 | 8
O=c1cc(-c2cccc(F)c2)oc2ccccc12 | 13 | / | / | / | / | 9 | /
CC(C)CC1C(=O)N(Cc2cn(Cc3ccco3)nn2)CCS(=O)(=O)N1Cc1ccc(-c2ccc(F)cc2)cc1 (stereo not given) | 20 | / | / | / | / | -2 | /
COc1ccc(CCN(C)C(=O)C2CCN(Cc3ccc(C)cc3)CC2)cc1OC | 5 | 12 | 4 | -32 | -3 | 20 | /
CC(C)c1ccc(/C=C/C(=O)O)cc1 | 5 | 13 | -3 | -26 | -14 | 12 | /
Nc1nc(=S)c2ncn([C@@H]3O[C@H](CO)[C@@H](O)[C@H]3O)c2[nH]1 | 73* | / | 0 | -2 | -6 | 5 | /
CCc1ccc(C(=O)COC(=O)c2cccc(N3C(=O)c4c(C)nc5ccccc5c4C3=O)c2)cc1 | 73* | 72* | -2 | 3 | -1 | 13 | 72*
Cc1csc(=O)n1CCC(=O)OCc1nnc(-c2ccc(Cl)cc2)o1 | 8 | / | 7 | 2 | -6 | 0 | /
CCOC(=O)c1ccc(NC(=O)c2ccccc2[N+](=O)[O-])cc1 | 25 | 10 | -2 | -17 | -7 | 12 | /
